This is a sample that favours compounds with a hit; in the whole collection about 9% have one here.
HP1b binding inh: inhibitors of HP1-beta chromodomain binding to methylated histone tails. AlphaScreen HP1-beta / biotin-H3K9me3 peptide binding. Potency, µM (top dose mostly 114 µM), most hits filed as inhibitors. hit rate 0.56% among 390,000; further: nearly all actives have a fitted effect of over 70% in size
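Compound inhibition of the preformed complex between 50 nM HP1-beta and 50 nM biotinylated H3K9me3 peptide was read by AlphaScreen. Buffer was PBS pH 7.4 with 0.01% Tween-20. Incubations ran 30 min at room temperature, with 10 ug/mL donor/acceptor beads.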
PLK1 PBD inh: blocks phosphopeptide binding to human PLK1 polo-box domain; Plk1 PBD binding of FITC phosphopeptide, fluorescence polarization; Potency, µM, actives largely listed as inhibitors; hit rate 2.8% among 360,000; AID 720504; further: series mostly up to about 57 µM; nearly all actives have a fitted effect of over 65% in size
JMJD2A Tudor: blocks the human JMJD2A Tudor domain; AlphaScreen JMJD2A-Tudor / H3K4me3 peptide binding; O75164; Potency, µM (series often up to 114 µM), hits mostly inhibitors; hit rate 4.4% among 390,000; further: nearly all actives have a fitted effect of over 50% in size
Target sequence (O75164 whole entry, looked up, the tested form may be a part): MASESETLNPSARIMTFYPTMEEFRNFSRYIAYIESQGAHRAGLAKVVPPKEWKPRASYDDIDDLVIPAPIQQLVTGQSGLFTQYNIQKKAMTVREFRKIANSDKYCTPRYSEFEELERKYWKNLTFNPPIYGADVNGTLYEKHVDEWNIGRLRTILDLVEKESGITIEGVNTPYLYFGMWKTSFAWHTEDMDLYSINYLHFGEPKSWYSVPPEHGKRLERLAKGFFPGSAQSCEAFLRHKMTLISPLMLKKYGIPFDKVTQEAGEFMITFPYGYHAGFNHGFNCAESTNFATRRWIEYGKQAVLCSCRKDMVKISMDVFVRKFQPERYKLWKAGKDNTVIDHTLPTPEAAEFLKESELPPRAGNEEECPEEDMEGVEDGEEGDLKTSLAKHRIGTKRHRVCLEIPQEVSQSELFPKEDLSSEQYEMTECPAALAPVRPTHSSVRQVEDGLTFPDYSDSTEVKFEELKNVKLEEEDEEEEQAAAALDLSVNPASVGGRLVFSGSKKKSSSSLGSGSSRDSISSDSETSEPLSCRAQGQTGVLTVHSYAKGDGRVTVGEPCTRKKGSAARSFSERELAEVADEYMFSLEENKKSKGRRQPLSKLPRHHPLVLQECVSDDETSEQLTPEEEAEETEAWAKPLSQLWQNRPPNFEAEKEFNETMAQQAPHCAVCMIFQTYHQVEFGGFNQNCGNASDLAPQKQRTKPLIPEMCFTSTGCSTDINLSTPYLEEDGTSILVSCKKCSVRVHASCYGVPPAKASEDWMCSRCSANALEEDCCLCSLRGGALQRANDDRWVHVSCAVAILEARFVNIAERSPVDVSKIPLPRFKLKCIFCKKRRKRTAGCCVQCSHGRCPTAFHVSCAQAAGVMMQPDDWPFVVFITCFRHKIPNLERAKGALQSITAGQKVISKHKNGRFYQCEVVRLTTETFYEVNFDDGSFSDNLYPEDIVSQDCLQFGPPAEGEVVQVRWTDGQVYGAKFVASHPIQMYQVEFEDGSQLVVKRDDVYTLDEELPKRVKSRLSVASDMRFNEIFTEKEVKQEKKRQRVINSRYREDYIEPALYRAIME
BAZ2B block: BAZ2B (human) inhibition; AlphaScreen BAZ2B-H3K14Ac peptide displacement; Potency, µM (titrated, usually from 114 µM), usual class: inhibitors; hit rate 4.4% among 360,000; AID 504333; further: nearly all actives have a fitted effect of over 60% in size
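BAZ2B (50 nM) with biotin-H3(5-23)K14Ac peptide (50 nM) in PBS pH 7.4, 0.01% Tween-20, preformed 30 min, then compound 30 min at room temperature; top concentration 110uM. AlphaScreen streptavidin donor/nickel chelate acceptor beads (10 ug/mL final), 20 min dark, signal read.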
G9a inh: inhibitors of human histone lysine methyltransferase G9a; Q96KQ7; G9a H3K9 monomethylation, AlphaScreen, 2 h; Potency, µM (top dose mostly 102 µM), hits mostly inhibitors; hit rate 8.8% among 350,000; AID 504332; further: nearly all actives have a fitted effect of over 75% in size
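G9a (20 nM) was preincubated 15 min with compound, then reacted 2 h at room temperature with 500 nM biotin-H3K9 peptide and 20 µM SAM. Monomethyl-H3K9 detected by AlphaScreen using anti-H3K9me1 antibody.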
12-LOX inh: inhibitors of human 12S-lipoxygenase ALOX12. purified 12hLO, xylenol orange hydroperoxide absorbance. hit rate 1.1% among 580,000. P18054. AID 1671190. Potency, µM (top dose mostly 108 µM), actives largely listed as inhibitors
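Hydroperoxide product was detected by ferrous iron/xylenol orange as the 573 to 405 nm absorbance ratio. Arachidonic acid at 40 uM (final) was turned over for 30 min at room temperature by 150 nM human 12hLO, pH 7.0 Hepes buffer, after 15 min compound preincubation.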
Large screens that a line does not name were inactive; ! = not confirmed by another sample. The call rests on the fitted dose curve; in most records, active means well fitted curve in the direction sought with a large enough effect; inconclusive means small, poorly fitted or top-dose-only effect, or another doubt; inactive means no such curve, though single readings can be large; an effect the other way counts as inactive or inconclusive.

O=C(c1ccc(Cl)s1)N1CCc2n[nH]c(=O)n2CC1	none (no result: HP1b binding inh, PLK1 PBD inh, JMJD2A Tudor, BAZ2B block, G9a inh)
O=[N+]([O-])c1ccc(/C=N/n2c(C3CCCCC3)n[nH]c2=S)cc1	PLK1 PBD inh inconclusive, JMJD2A Tudor 89µM, G9a inh inconclusive
O=C(O)c1nn(Cc2ncc(-c3cccc(Cl)c3)o2)c(=O)c2ccccc12	HP1b binding inh inconclusive, PLK1 PBD inh inconclusive, G9a inh 39.8µM
COc1ccc(S(=O)(=O)N2CCC(N3CCCC3)CC2)cc1	JMJD2A Tudor 25.1µM, BAZ2B block 56.2µM, G9a inh 8.91µM, 12-LOX inh inconclusive
CCc1ccccc1NC(=O)c1cc(C)no1	none
COc1ccc(CCn2c(=O)c3cccnc3n(CC(=O)Nc3c(C)cc(C)cc3C)c2=O)cc1OC	none (no result: PLK1 PBD inh)
COc1cccc(S(=O)(=O)N2CCC(n3c(C)cnc3C3CC3)CC2)c1	none (no result: HP1b binding inh, PLK1 PBD inh, JMJD2A Tudor, BAZ2B block, G9a inh)
O=Cc1ccc2noc(-c3ccc(Cl)cc3)c2c1	G9a inh 22µM, 12-LOX inh inconclusive
CC(=O)Nc1nonc1-c1nnc(SCc2ccc(F)cc2)n1C	none (no result: PLK1 PBD inh)
Cc1cc2oc(=O)cc(CN3CCCCCCC3)c2cc1Cl	none (no result: HP1b binding inh, JMJD2A Tudor, BAZ2B block, G9a inh)
Cc1nnc(SCC(=O)NNC(=O)CC#N)[nH]c1=O	none
CCCS(=O)(=O)Nc1ccc(Nc2c3ccccc3nc3ccccc23)c(OC)c1	HP1b binding inh inconclusive, JMJD2A Tudor 40µM, 12-LOX inh inconclusive (no result: BAZ2B block, G9a inh)
Cc1ccccc1NC(=O)Cc1nnc(SCC(=O)c2ccc(Br)cc2)n1C	BAZ2B block inconclusive
Cc1cc(N2C(=O)C(O)=C(C(=O)c3cc4ccccc4o3)C2c2ccc([N+](=O)[O-])cc2)no1 (stereo unspecified)	PLK1 PBD inh 37.7µM, BAZ2B block inconclusive, G9a inh 44.7µM, 12-LOX inh inconclusive
COC(=O)N/N=C\c1ccc(OC(=O)c2ccco2)cc1	none
Cc1ccc2[nH]c(-c3cccc(F)c3)cc(=O)c2c1	G9a inh 0.28µM!
Cc1ccc(C(=O)CC2(O)C(=O)N(Cc3ccccc3)c3ccccc32)c(C)c1 (stereo unspecified)	HP1b binding inh inconclusive, JMJD2A Tudor 40µM, BAZ2B block 10µM, G9a inh 2.2µM (no result: PLK1 PBD inh)
COc1ccc(C(=O)NC(=O)CSc2nc3nc(C)cc(C)n3n2)cc1	12-LOX inh inconclusive (no result: BAZ2B block, G9a inh)
CSC(=Nc1ccccc1)C1=C(O)COC1=O	G9a inh inconclusive
Cc1ccc(CCNC(=O)CCCn2nc(C)c3c(C)n(-c4ccc(C)cc4)nc3c2=O)cc1	none
CCCCn1c(=N)n(CC(=O)c2ccc([N+](=O)[O-])cc2)c2ccccc21	G9a inh 40µM, 12-LOX inh inconclusive (no result: HP1b binding inh, PLK1 PBD inh, JMJD2A Tudor)
O=C(CC1Sc2ccccc2NC1=O)Nc1cccc(C(=O)O)c1 (stereo unspecified)	HP1b binding inh inconclusive, JMJD2A Tudor 50µM, BAZ2B block 56µM, G9a inh 40µM
COCC1CN(C(C)=O)CC12CCN(S(=O)(=O)c1cccc(C#N)c1)CC2 (stereo unspecified)	none (no result: HP1b binding inh, PLK1 PBD inh, JMJD2A Tudor, BAZ2B block, G9a inh)
CC1CCC(N2CCN(S(C)(=O)=O)CC2)CC1 (stereo unspecified)	HP1b binding inh 45µM, JMJD2A Tudor 3.2µM, BAZ2B block 32µM, G9a inh inconclusive, 12-LOX inh inconclusive
Cc1ccc(-c2nn(-c3ccccc3)cc2C(=O)O)o1	BAZ2B block inconclusive, G9a inh 4.5µM (no result: HP1b binding inh, PLK1 PBD inh, JMJD2A Tudor, 12-LOX inh)
COc1cccc(CNC2CCCc3ccccc32)c1OC (stereo unspecified)	HP1b binding inh inconclusive, JMJD2A Tudor 79.4µM, BAZ2B block inconclusive, G9a inh 39.8µM, 12-LOX inh inconclusive
Cc1ccc(NC2CCCN(C(=O)c3ccccc3N3CCOCC3)C2)cc1C (stereo unspecified)	G9a inh inconclusive
COc1cccc(C(c2sc3nc(-c4ccco4)nn3c2O)N2CCC(C)CC2)c1 (stereo unspecified)	BAZ2B block inconclusive, G9a inh 18µM, 12-LOX inh inconclusive (no result: PLK1 PBD inh)
COc1ccc(NC(=O)/C(=C\c2cccs2)NC(=O)c2ccco2)cc1	PLK1 PBD inh 21µM (no result: G9a inh)
CCCCCC(=O)Nc1cccc(S(=O)(=O)NC2=NCCCCC2)c1	none
CN1/C(=C/C(=S)NC(=O)C2(C)CC2(Cl)Cl)C(C)(C)c2ccccc21 (stereo unspecified)	HP1b binding inh 17.8µM, JMJD2A Tudor 35.5µM, BAZ2B block 20µM, G9a inh inconclusive, 12-LOX inh 22.4µM
N#Cc1c(NCCCO)nc(-c2ccco2)c2c1CCCC2	G9a inh 3.16µM, 12-LOX inh inconclusive
CNCc1cc(C)ccc1OC	none (no result: HP1b binding inh, PLK1 PBD inh, JMJD2A Tudor, BAZ2B block, G9a inh)
CCCN(CCC)C(=O)Cn1nnc2sc(-c3ccccc3)cc2c1=O	BAZ2B block inconclusive, G9a inh 13µM, 12-LOX inh inconclusive (no result: PLK1 PBD inh)
Cc1cccc(C(=O)OCC(=O)Nc2c(C)n(C)n(-c3ccccc3)c2=O)c1	none

Screening results: PubChem BioAssay, National Center for Advancing Translational Sciences (NCATS)
